Our source for the Potency values is PubChem BioAssay AID1345085 (National Center for Advancing Translational Sciences (NCATS), 2018).

Inconclusive results are not listed. A call without a number means that no potency is given here. Active and inactive are the calls of the source. The call rests on the fitted dose curve; in most records, active means well fitted cell-killing curve with a large enough effect; inconclusive means small, poorly fitted or top-dose-only effect, or effect the other way; inactive means no such curve, though single readings can be large or run the other way.
Potency means the concentration at half of the fitted maximal effect.

The assay concerns SW626. Kind of assay: Confirmatory qHTS for gynecologic anti-cancer compounds from libraries of approved drugs and bioactive compounds. Further: nearly all actives have a fitted effect of over 55% in size. The following applies: gynecologic cancer cell panel viability, ATPlite luminescence, 48 h; series mostly up to 57.6 µM. In a few lines:
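Seeding 1,000 cells per well preceded overnight (16 h) attachment, after which 48 h drug treatment across 57.5 uM–0.977 nM (11 points) was applied. Remaining cellular ATP, detected by ATPlite luminescence, defined IC50.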
A general note: In qHTS, concentration-response curves come from the screen itself.
`CCNC(=O)C[C@@H]1N=C(c2ccc(Cl)cc2)c2cc(OC)ccc2-n2c(C)nnc21`: the Potency entry was “inactive”.
Turning to `C=C(C)[C@H]1Cc2c(ccc3c2O[C@@H]2COc4cc(OC)c(OC)cc4[C@@H]2C3=O)O1`, the Potency entry was “inactive”.
To `C[C@]12CC[C@H]3[C@@H](CCC4=CC(=O)CC[C@@H]43)[C@@H]1CC[C@@H]2OC(=O)CCc1ccccc1` belongs “inactive”; to `C[C@H]1CCC/C=C/C2C[C@H](O)C[C@H]2[C@H](O)/C=C/C(=O)O1` (some centres not stated), 172 nM (active); to `CCN1CCN(C(=O)Cc2ccc(Nc3ncc(F)c(Nc4ccc(C(=O)Nc5ccccc5Cl)cc4)n3)cc2)CC1`, “inactive”.
To `O=C(O)Cc1ccccc1` belongs “inactive”; to `CCOc1ccccc1-n1c(C(C)N2CCN(C(=O)COc3ccc(Cl)cc3)CC2)nc2ccccc2c1=O` (configuration not stated), 4850 nM (active).
